Assay results reported in PubChem BioAssay (NCI).
This is part of a sample that, as a whole, favours compounds with a hit. Of some 79,000 tested, about 15% had one in any assay. The source made the active and inactive calls. Cut-off read from the data, not from the text of the source: active = growth inhibition above about 70%; inactive = the rest.

Experiments:
[1] = NCI Yeast Anticancer Drug Screen. Data for the rad52 strain (AID 147);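 note: 0% = growth of vehicle-treated control cultures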; conditions: S. cerevisiae rad52 mutant growth inhibition, active compounds read high
Outline: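 DNA repair-defective yeast; compound exposure; growth scored against vehicle controls.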

[2] = NCI Yeast Anticancer Drug Screen. Data for the wt1 strain (AID 149);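 note: 0% = growth of vehicle-treated wt1 cultures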; conditions: S. cerevisiae wt1 strain (SPY 50644) growth inhibition, active compounds read high
Outline: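 The wt1 strain was treated with compounds, and growth was compared with vehicle-treated cultures to give inhibition.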

[3] = NCI Yeast Anticancer Drug Screen. Data for the rad50EPP+ strain (AID 151);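 note: 0% = growth of vehicle-treated control cultures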; conditions: S. cerevisiae rad50 mutant strain, active compounds read high
Outline: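 rad50EPP+ yeast treated with test compounds. Readout: growth vs vehicle control.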

[4] = NCI Yeast Anticancer Drug Screen. Data for the mgt1 strain (AID 153); conditions: S. cerevisiae mgt1 mutant growth inhibition, active compounds read high
Outline: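 Growth inhibition relative to vehicle controls was scored for the mgt1 yeast strain after compound exposure.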

[5] = NCI Yeast Anticancer Drug Screen. Data for the rad50 strain (AID 155);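 note: 0% = growth of vehicle-only cultures of the same strain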; conditions: S. cerevisiae rad50 strain growth inhibition, active compounds read high
Outline: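 Cells are treated with compound, grown, and their growth is then scored against vehicle-only cultures of the same repair-deficient yeast strain.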

[6] = NCI Yeast Anticancer Drug Screen. Data for the mec2-1 strain (AID 157); conditions: S. cerevisiae mec2-1 strain, active compounds read high
Outline: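 Growth inhibition is read against vehicle-treated controls after compound exposure of the mec2-1 yeast strain, which is defective in DNA damage repair or cell cycle control.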

[7] = NCI Yeast Anticancer Drug Screen. Data for the rad14 strain (AID 159);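 note: 0% = growth of vehicle-treated control cultures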; conditions: S. cerevisiae rad14 strain growth inhibition, active compounds read high
Outline: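 Readout: yeast growth inhibition, referenced to vehicle-only cultures. Strain bears a defined alteration in DNA damage repair.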

[8] = NCI Yeast Anticancer Drug Screen. Data for the sgs1 mgt1 strain (AID 161);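 note: 0% = growth of cultures given vehicle only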; conditions: S. cerevisiae sgs1 mgt1 strain, active compounds read high
Outline: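 Compounds are added to genetically altered yeast, and growth is compared with cultures given vehicle alone to give percent inhibition.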

[9] = NCI Yeast Anticancer Drug Screen. Data for the CLN2oe strain (AID 163);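 note: 0% = growth of vehicle-only control cultures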; conditions: S. cerevisiae CLN2oe strain, active compounds read high
Outline: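 Compound-treated yeast; growth vs vehicle ctrl = % inhibition. Genetically altered strain (cell-cycle control).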

[10] = NCI Yeast Anticancer Drug Screen. Data for the cln2 rad14 strain (AID 165);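 note: 0% = growth equal to vehicle treated cultures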; conditions: S. cerevisiae cln2 rad14 strain, active compounds read high
Outline: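 Growth inhibition, relative to vehicle-treated controls, is the read-out. The test organism is a yeast strain with defined genetic alterations, cln2 rad14.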

[11] = NCI Yeast Anticancer Drug Screen. Data for the bub3 strain (AID 167); conditions: S. cerevisiae bub3 mutant strain, active compounds read high
Outline: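 Part of a panel of yeast mutants defective in DNA damage repair or cell cycle regulation. Each strain is grown with compound, and inhibition is calculated relative to solvent-treated cultures.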

[12] = NCI Yeast Anticancer Drug Screen. Data for the wt2 strain (AID 169);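 note: 0% = growth of vehicle-treated yeast cultures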; conditions: S. cerevisiae wt2 strain growth inhibition, active compounds read high
Outline: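 Compound exposure of yeast; growth compared with vehicle controls; inhibition reported.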

[13] = NCI Yeast Anticancer Drug Screen. Data for the mlh1 strain (AID 171);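 note: 0% = growth of vehicle-treated control cultures of the same strain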; conditions: S. cerevisiae mlh1 strain growth inhibition, active compounds read high
Outline: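 Compounds are applied to a genetically altered yeast strain, and its growth is compared with that of vehicle-treated cultures to give percent inhibition.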

[14] = NCI Yeast Anticancer Drug Screen. Data for the sgs1 strain (AID 173);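 note: 0% = growth of vehicle-only control cultures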; conditions: S. cerevisiae sgs1 mutant, active compounds read high
Outline: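 Compounds applied to genetically altered yeast; growth compared with vehicle-treated cultures to give % inhibition.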

[15] = NCI Yeast Anticancer Drug Screen. Data for the mlh1 rad18 strain (AID 175); conditions: S. cerevisiae mlh1 rad18 strain growth inhibition, active compounds read high
Outline: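 Cells of a genetically altered yeast strain, deficient in DNA damage repair, were treated with compound. Their growth was then compared with that of vehicle-treated cultures to give inhibition.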

[16] = NCI Yeast Anticancer Drug Screen. Data for the rad18 strain (AID 177); conditions: S. cerevisiae rad18 mutant growth inhibition, active compounds read high
Outline: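 Compounds are applied to a repair-deficient yeast strain, and growth is compared with that of vehicle-treated cultures to give percent inhibition.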

[17] = at 5.0 µM (retest, dose inferred, filed as 0.5)
[18] = at 50.0 µM (retest, dose inferred, filed as 5.0)

Measured: growth inhibition

CN(C)CC(CN(C)C)C(=O)/C=C/c1ccc(Cl)cc1Cl
inactive: [1]; at 1.2 µM 0% | [1]; at 3.7 µM -1% | [1]; at 11.0 µM 14% | [2]; at 1.2 µM -1% | [2]; at 3.7 µM -2% | [2]; at 11.0 µM -6% | [3]; at 1.2 µM -2% | [3]; at 3.7 µM -2% | [3]; at 11.0 µM 6% | [4]; at 1.2 µM -2% | [4]; at 3.7 µM -2% | [4]; at 11.0 µM 3% | [5]; at 1.2 µM -1% | [5]; at 3.7 µM 0% | [5]; at 11.0 µM 13% | [5]; at 50.0 µM 54.5% | [6]; at 1.2 µM -3% | [6]; at 3.7 µM -4% | [6]; [17] 13% | [6]; at 11.0 µM 6% | [6]; at 50.0 µM 42.2% | [7]; at 1.2 µM -2% | [7]; at 3.7 µM -2% | [7]; at 11.0 µM 17% | [8]; [17] 15% | [8]; at 50.0 µM 48.7% | [9]; at 1.2 µM -1% | [9]; at 3.7 µM -3% | [9]; at 11.0 µM -1% | [10]; [17] 0% | [10]; at 50.0 µM 43.8% | [11]; at 1.2 µM -3% | [11]; at 3.7 µM -4% | [11]; [17] -10% | [11]; at 11.0 µM -3% | [12]; at 1.2 µM -2% | [12]; at 3.7 µM -5% | [12]; at 11.0 µM 2% | [13]; at 1.2 µM -3% | [13]; at 3.7 µM -5% | [13]; at 11.0 µM 10% | [14]; at 1.2 µM -2% | [14]; at 3.7 µM -2% | [14]; at 11.0 µM 5% | [15]; [17] 6% | [15]; at 50.0 µM 45% | [16]; at 1.2 µM -4% | [16]; at 3.7 µM -3% | [16]; at 11.0 µM 14%
active: [1]; at 33.0 µM 98% | [1]; at 100.0 µM 97% | [2]; at 33.0 µM 98% | [2]; at 100.0 µM 98% | [3]; at 33.0 µM 98% | [3]; at 100.0 µM 98% | [4]; at 33.0 µM 99% | [4]; at 100.0 µM 98% | [5]; [17] 93% | [5]; at 33.0 µM 98% | [5]; [18] 98% | [5]; at 100.0 µM 97% | [6]; at 33.0 µM 98% | [6]; [18] 99% | [6]; at 100.0 µM 98% | [7]; at 33.0 µM 99% | [7]; at 100.0 µM 97% | [8]; [18] 99% | [9]; at 33.0 µM 98% | [9]; at 100.0 µM 97% | [10]; [18] 98% | [11]; at 33.0 µM 98% | [11]; [18] 98% | [11]; at 50.0 µM 99% | [11]; at 100.0 µM 97% | [12]; at 33.0 µM 98% | [12]; at 100.0 µM 98% | [13]; at 33.0 µM 99% | [13]; at 100.0 µM 98% | [14]; at 33.0 µM 98% | [14]; at 100.0 µM 98% | [15]; [18] 99% | [16]; at 33.0 µM 98% | [16]; at 100.0 µM 97%

Cc1ccc(NC(Nc2ccc(C)cc2C)=C(C(Cl)=C(Cl)Cl)[N+](=O)[O-])c(C)c1
active: [1]; at 11.0 µM 78% | [1]; at 33.0 µM 99% | [1]; at 100.0 µM 94% | [2]; at 33.0 µM 99% | [2]; at 100.0 µM 96% | [3]; at 100.0 µM 71% | [4]; at 33.0 µM 99% | [4]; at 100.0 µM 95% | [5]; [17] 90% | [5]; at 11.0 µM 72% | [5]; at 33.0 µM 99% | [5]; [18] 98% | [5]; at 50.0 µM 98% | [5]; at 100.0 µM 92% | [6]; [17] 74% | [6]; at 33.0 µM 99% | [6]; [18] 98% | [6]; at 50.0 µM 98.8% | [6]; at 100.0 µM 94% | [7]; at 33.0 µM 99% | [7]; at 100.0 µM 94% | [8]; [17] 94% | [8]; [18] 99% | [8]; at 50.0 µM 98.9% | [9]; at 33.0 µM 99% | [9]; at 100.0 µM 94% | [10]; [18] 98% | [10]; at 50.0 µM 98.7% | [11]; at 33.0 µM 99% | [11]; [18] 98% | [11]; at 50.0 µM 98.3% | [11]; at 100.0 µM 91% | [12]; at 33.0 µM 99% | [12]; at 100.0 µM 94% | [13]; at 33.0 µM 99% | [13]; at 100.0 µM 94% | [14]; at 11.0 µM 70% | [14]; at 33.0 µM 99% | [14]; at 100.0 µM 93% | [15]; [17] 96% | [15]; [18] 98% | [15]; at 50.0 µM 98.3% | [16]; at 11.0 µM 72% | [16]; at 33.0 µM 99% | [16]; at 100.0 µM 92%
inactive: [1]; at 1.2 µM 4% | [1]; at 3.7 µM 10% | [2]; at 1.2 µM 2% | [2]; at 3.7 µM 3% | [2]; at 11.0 µM 34% | [3]; at 1.2 µM 8% | [3]; at 3.7 µM 10% | [3]; at 11.0 µM 19% | [3]; at 33.0 µM 38% | [4]; at 1.2 µM 0% | [4]; at 3.7 µM 4% | [4]; at 11.0 µM 21% | [5]; at 1.2 µM 1% | [5]; at 3.7 µM 4% | [6]; at 1.2 µM 0% | [6]; at 3.7 µM 5% | [6]; at 11.0 µM 49% | [7]; at 1.2 µM 2% | [7]; at 3.7 µM 2% | [7]; at 11.0 µM 25% | [9]; at 1.2 µM -3% | [9]; at 3.7 µM -1% | [9]; at 11.0 µM 48% | [10]; [17] 27% | [11]; at 1.2 µM -2% | [11]; at 3.7 µM -4% | [11]; [17] 67% | [11]; at 11.0 µM 30% | [12]; at 1.2 µM 2% | [12]; at 3.7 µM 4% | [12]; at 11.0 µM 47% | [13]; at 1.2 µM 1% | [13]; at 3.7 µM 5% | [13]; at 11.0 µM 35% | [14]; at 1.2 µM 1% | [14]; at 3.7 µM 11% | [16]; at 1.2 µM 2% | [16]; at 3.7 µM 7%
